In PubChem BioAssay (Tox21) one finds Potency and outcome data, which are given here for eight compounds.

The nature of assay [1]: Nuclear factor erythroid 2-related factor 2/antioxidant responsive element (Nrf2/ARE) small molecule agonists: qHTS cell viability counter screen in human keratinocytes (AID 1919968; active = well fitted curve in the direction sought with a large enough effect in the repeat runs; an effect the other way counts as inactive or inconclusive; also: nearly all actives have a fitted effect of over 55% in size; also: potency is read from the fitted curve at half-maximal effect). The procedure, abridged: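 Seed 1,500 KeratinoSens cells per well, then incubate 5 h at 37 C/5% CO2. Add compounds in DMSO and incubate 23 h. Add CellTiter-Fluor, wait 1 h and read fluorescence.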
For orientation: qHTS replaces the single test concentration by a dilution series.

Assay [2] can be described thus: Nuclear factor erythroid 2-related factor 2/antioxidant responsive element (Nrf2/ARE) small molecule agonists: luciferase reporter gene qHTS assay in human keratinocytes (AID 1919969). Also: nearly all actives have a fitted effect of over 35% in size. In general terms: A reporter such as luciferase makes a cellular process visible.
Assay [3] concerns the target Gonadotropin-releasing hormone receptor (Homo sapiens) (UniProt P30968). The experiment in a line: Human gonadotropin-releasing hormone receptor (GnRHR) small molecule agonists, calcium flux assay in GnRHR-HEK293 cells (AID 1920063). Also: nearly all actives have a fitted effect of over 35% in size. The method, boiled down:
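Cells: HEK293 stably expressing human GnRHR. Steps: overnight (18 h) culture, 1 h calcium dye loading at 37 C, compound addition, kinetic fluorescence read at 480/540 nm. Each compound tested at 15 concentrations in triplicate.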

The target of assay [4] is KiSS-1 receptor (Homo sapiens) (UniProt Q969F8). Kind of assay: Human kisspeptin (KISS1R) small molecule agonists, calcium flux assay in KISS1R-HEK293 cells (AID 1920064; active = well fitted curve in the direction sought with a large enough effect in the repeat runs; an effect the other way counts as inactive or inconclusive). The procedure, abridged: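 Cells plated and incubated 18 h; dye added, 1 h at 37 C; compounds in DMSO pinned in; signal read at 480/540 nm every second for 3 min. Each compound tested at 15 concentrations in triplicate.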
A general note: Calcium assays in cells follow changes in intracellular calcium, usually with a dye or a luminescent sensor.

Assay [5] can be described thus: G protein-coupled receptor (GPCR) small molecule agonists, calcium flux assay: HEK293 wild type cell line counter screen (AID 1920065). The procedure, abridged: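 Counter-screen of the Tox21 10K library for non-specific calcium release: dye-loaded cells received compounds in DMSO and were monitored by kinetic fluorescence (480/540 nm, 3 min). Fifteen concentrations, run in triplicate.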

The nature of assay [6]: p53 small molecule agonists, cell-based qHTS assay with human liver microsomes (AID 1963577). The procedure, abridged: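 In this qHTS, p53 response-element beta-lactamase cells receive test compound together with a microsome/NADPH activating system (0.5 mg/mL final each) and are incubated 16 h at 37 C before LiveBLAzer fluorescence detection.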
A short description of assay [7]: p53 small molecule agonists, cell-based qHTS assay with rat liver microsomes (AID 1963578). The method, boiled down: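 Agonist mode in p53RE-bla reporter cells, with compounds co-incubated 16 h at 37 C alongside 0.5 mg/mL rat liver microsomes and 0.5 mg/mL NADPH (final), followed by a 2 h LiveBLAzer detection step.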
Assay [8] can be described thus: p53 small molecule agonists, cell-based qHTS assay with human liver microsomes: qHTS cell viability counter screen (AID 1963579). Also: nearly all actives have a fitted effect of over 45% in size. The procedure, abridged:
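Metabolically activated exposure: compounds, human liver microsomes and NADPH (0.5 mg/mL final apiece) were added to p53RE-bla cells seeded 5 h earlier, left 16 h at 37 C, and then assessed for viability by CellTiter-Glo luminescence.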

A short description of assay [9]: p53 small molecule agonists, cell-based qHTS assay with rat liver microsomes: qHTS cell viability counter screen (AID 1963580). Also: nearly all actives have a fitted effect of over 45% in size. The procedure, abridged:
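In HCT-116 cells carrying a p53 response element-bla reporter, compounds were metabolically activated in situ by rat liver microsomes with NADPH over 16 h. Cell ATP content then served as the cytotoxicity measure.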

For assay [10], the target named is 5-hydroxytryptamine receptor 2A (Homo sapiens) (UniProt P28223). The experiment in a line: 5-hydroxytryptamine receptor 2A (HTR2A) small molecule antagonists, cell-based qHTS assay (AID 1963586). Also: nearly all actives have a fitted effect of over 45% in size. Also: potency is read from the fitted curve at half-maximal effect. The procedure, abridged: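 Antagonist-mode intracellular calcium assay: DOI (4 nM) added after 5 min compound pre-incubation at room temperature to dye-loaded HTR2A-CHO cells. Fluorescence followed for 3 min, sampled every second.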

Assay [11] shares this target. The experiment in a line: 5-hydroxytryptamine receptor 2A (HTR2A) small molecule agonists, cell-based qHTS assay (AID 1963587). Also: nearly all actives have a fitted effect of over 30% in size. Also: potency is read from the fitted curve at half-maximal effect. The procedure, abridged: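 HTR2A-CHO cells, plated 18 h at 37 C/5% CO2, dye-loaded 1 h at 37 C; compounds in DMSO added by pin tool (agonist mode). Intracellular calcium flux read as kinetic fluorescence on FDSS over 2 min at 1 s intervals.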

For assay [12], the target named is Muscarinic acetylcholine receptor M1 (Homo sapiens) (UniProt P11229). Kind of assay: Cholinergic receptor muscarinic 1 (CHRM1) small molecule antagonists, cell-based qHTS assay (AID 1963588). Also: nearly all actives have a fitted effect of over 40% in size. The procedure, abridged:
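CHRM1-CHO calcium-flux assay, antagonist mode. Cells were seeded 18 h, dye-loaded 1 h at 37 C and given compound for 5 min at RT, then acetylcholine was added at 50nM. FDSS fluorescence was read 3 min; 15 concentrations, three runs.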

The target is the same in assay [13]. The experiment in a line: Cholinergic receptor muscarinic 1 (CHRM1) small molecule agonists, cell-based qHTS assay (AID 1963589). Also: nearly all actives have a fitted effect of over 35% in size. The method, boiled down: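 Agonist-mode qHTS in CHO cells stably carrying human muscarinic M1. Intracellular calcium is tracked by fluorescence every second after compound transfer; each compound runs at 15 concentrations in three independent runs.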

Assay [14] concerns the target Beta-2 adrenergic receptor (Homo sapiens) (UniProt P07550). Kind of assay: Adrenergic beta2 receptor (ADRB2) small molecule antagonists, cell-based qHTS assay (AID 1963592). Also: nearly all actives have a fitted effect of over 50% in size. Also: potency is read from the fitted curve at half-maximal effect. The method, boiled down: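 Cells (CHO, stable ADRB2 overexpression) incubated 18-20hr at 37C; compounds added from DMSO; agonist mix (1nM isoproterenol, 100uM IBMX, 25uM Ro-20-1724) added; 0.5hr RT; d2-cAMP and anti-cAMP-cryptate added; 1hr RT; 665/615 nm read.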

The nature of assay [15]: cAMP Responsive Elements (CRE) small molecule antagonists, cell-based qHTS assay (AID 1963591; active = well fitted inhibition curve with a large enough effect in the signal ratio in the repeat runs, not every such curve was filed as active; the % refers to the signal ratio). The method, boiled down:
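Antagonist mode: test compounds are co-incubated with the adenylyl cyclase activator NKH477 (0.25 uM final) on CRE-bla HEK293T cells for 3 h at 37 °C, followed by LiveBLAzer substrate loading.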

The target in assay [16] is D(2) dopamine receptor (Homo sapiens) (UniProt P14416). Kind of assay: Dopamine D2 receptor (DRD2) small molecule agonists, cell-based qHTS assay (AID 1963594). Also: nearly all actives have a fitted effect of over 35% in size. The procedure, abridged:
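HEK293 cells stably expressing DRD2 were cultured 24 h at 37 C, then given Ro20-1724 (0.1 mM final) and compounds for 10 min at room temperature. NKH477 (200nM) was then added for 30 min. cAMP was read by HTRF.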

Assay [17] has the same target. The experiment in a line: Dopamine D2 receptor (DRD2) small molecule antagonists, cell-based qHTS assay (AID 1963595; active = well fitted inhibition curve with a large enough effect in the signal ratio in the repeat runs, with a control signal flat; the % refers to the signal ratio). The procedure, abridged:
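In this cell-based antagonist screen, compounds act for 10 min at room temperature before a 30 min challenge with 12 nM quinpirole and 200 nM NKH477. cAMP is quantified by HTRF competition in DRD2-HEK293 cells containing 0.1 mM Ro20-1724.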

Assay [18] can be described thus: p53 small molecule agonists, cell-based qHTS assay: qHTS cell viability counter screen (AID 1963581). Also: nearly all actives have a fitted effect of over 45% in size. The method, boiled down:
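Cells: HCT-116 with p53 response element-driven beta-lactamase. Treatment: 16 h, 37 C, compounds in DMSO. Read: CellTiter-Glo luminescence after 30 min RT.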

Assay [19] in a line: p53 small molecule agonists, cell-based qHTS assay (AID 1963582; active = well fitted activation curve with a large enough effect in the signal ratio in the repeat runs, not every such curve was filed as active; the % refers to the signal ratio). The procedure, abridged:
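Quantitative HTS in p53RE-bla cells: after a 5 h settling period, compounds delivered in DMSO were left on cells for 16 h at 37 C, and reporter induction was measured as fluorescence following 2 h substrate loading.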

Assay [20] in a line: cAMP Responsive Elements (CRE) small molecule agonists, cell-based qHTS assay (AID 1963590). The method, boiled down: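 Agonist mode qHTS in CRE-bla HEK 293T cells: compounds dosed from DMSO for 3 h at 37 C/5% CO2, followed by LiveBLAzer B/G FRET substrate for 2 h at room temperature.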

A number with no mark means an inactive call. Records with an inconclusive call do not appear. Activity calls are given as the source filed them. Unless noted, calls follow the shape of the full dose curve.

Chain of Gonadotropin-releasing hormone receptor (Homo sapiens) (P30968 whole entry, looked up): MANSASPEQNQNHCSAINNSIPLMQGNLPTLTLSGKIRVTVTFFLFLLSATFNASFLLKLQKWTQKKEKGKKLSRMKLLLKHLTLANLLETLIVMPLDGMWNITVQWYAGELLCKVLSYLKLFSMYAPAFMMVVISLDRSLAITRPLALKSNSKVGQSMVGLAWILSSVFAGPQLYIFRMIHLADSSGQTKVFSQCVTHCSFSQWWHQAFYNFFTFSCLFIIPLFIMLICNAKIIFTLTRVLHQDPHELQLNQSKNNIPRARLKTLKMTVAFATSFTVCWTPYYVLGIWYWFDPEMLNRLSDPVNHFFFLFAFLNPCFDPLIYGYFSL
Chain of Muscarinic acetylcholine receptor M1 (Homo sapiens) (P11229 whole entry, looked up): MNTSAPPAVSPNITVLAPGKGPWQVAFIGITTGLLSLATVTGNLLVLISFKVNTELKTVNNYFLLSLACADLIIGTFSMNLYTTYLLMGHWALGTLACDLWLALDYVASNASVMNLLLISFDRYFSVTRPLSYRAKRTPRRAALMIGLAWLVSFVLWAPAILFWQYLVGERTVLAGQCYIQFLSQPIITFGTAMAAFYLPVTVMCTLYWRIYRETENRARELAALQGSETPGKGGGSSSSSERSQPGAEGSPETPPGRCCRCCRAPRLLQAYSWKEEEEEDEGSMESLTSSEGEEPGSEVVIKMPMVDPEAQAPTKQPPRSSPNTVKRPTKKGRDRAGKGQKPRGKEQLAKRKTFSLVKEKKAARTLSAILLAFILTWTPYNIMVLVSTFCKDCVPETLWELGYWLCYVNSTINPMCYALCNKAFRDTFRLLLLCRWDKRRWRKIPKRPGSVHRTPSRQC
Chain of KiSS-1 receptor (Homo sapiens) (Q969F8 whole entry, looked up): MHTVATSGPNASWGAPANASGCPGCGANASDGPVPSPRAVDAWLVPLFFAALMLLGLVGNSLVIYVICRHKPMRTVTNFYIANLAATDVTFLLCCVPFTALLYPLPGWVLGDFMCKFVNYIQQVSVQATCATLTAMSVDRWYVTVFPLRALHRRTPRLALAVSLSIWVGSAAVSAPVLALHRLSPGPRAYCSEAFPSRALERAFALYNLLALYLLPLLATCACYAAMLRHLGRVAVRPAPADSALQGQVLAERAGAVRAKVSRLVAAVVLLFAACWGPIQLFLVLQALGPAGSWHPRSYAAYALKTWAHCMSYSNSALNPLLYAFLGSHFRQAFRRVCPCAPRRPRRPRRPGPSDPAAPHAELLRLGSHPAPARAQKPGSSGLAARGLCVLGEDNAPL
Chain of D(2) dopamine receptor (Homo sapiens) (P14416 whole entry, looked up): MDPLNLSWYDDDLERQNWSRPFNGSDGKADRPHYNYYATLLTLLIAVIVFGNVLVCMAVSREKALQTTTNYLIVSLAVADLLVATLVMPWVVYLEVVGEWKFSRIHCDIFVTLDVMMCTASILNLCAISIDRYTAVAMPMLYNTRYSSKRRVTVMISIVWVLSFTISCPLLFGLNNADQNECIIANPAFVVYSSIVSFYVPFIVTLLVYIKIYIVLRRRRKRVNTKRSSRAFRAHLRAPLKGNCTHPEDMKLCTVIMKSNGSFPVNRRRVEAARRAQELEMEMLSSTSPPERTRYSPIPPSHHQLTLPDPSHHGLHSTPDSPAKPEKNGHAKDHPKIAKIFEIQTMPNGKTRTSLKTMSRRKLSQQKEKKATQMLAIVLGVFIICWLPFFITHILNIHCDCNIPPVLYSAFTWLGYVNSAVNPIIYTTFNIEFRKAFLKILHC
Chain of 5-hydroxytryptamine receptor 2A (Homo sapiens) (P28223 whole entry, looked up): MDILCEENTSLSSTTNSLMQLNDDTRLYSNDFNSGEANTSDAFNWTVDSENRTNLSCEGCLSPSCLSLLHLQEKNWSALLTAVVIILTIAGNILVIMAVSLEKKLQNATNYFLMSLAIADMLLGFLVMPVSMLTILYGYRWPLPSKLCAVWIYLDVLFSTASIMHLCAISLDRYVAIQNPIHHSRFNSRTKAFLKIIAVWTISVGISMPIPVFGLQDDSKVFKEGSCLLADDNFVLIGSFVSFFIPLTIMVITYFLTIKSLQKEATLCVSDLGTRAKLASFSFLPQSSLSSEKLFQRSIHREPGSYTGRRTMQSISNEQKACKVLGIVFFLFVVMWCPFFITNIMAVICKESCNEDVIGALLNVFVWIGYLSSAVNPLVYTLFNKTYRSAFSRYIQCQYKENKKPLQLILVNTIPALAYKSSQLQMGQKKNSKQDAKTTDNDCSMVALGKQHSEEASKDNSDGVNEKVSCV
Chain of Beta-2 adrenergic receptor (Homo sapiens) (P07550 whole entry, looked up): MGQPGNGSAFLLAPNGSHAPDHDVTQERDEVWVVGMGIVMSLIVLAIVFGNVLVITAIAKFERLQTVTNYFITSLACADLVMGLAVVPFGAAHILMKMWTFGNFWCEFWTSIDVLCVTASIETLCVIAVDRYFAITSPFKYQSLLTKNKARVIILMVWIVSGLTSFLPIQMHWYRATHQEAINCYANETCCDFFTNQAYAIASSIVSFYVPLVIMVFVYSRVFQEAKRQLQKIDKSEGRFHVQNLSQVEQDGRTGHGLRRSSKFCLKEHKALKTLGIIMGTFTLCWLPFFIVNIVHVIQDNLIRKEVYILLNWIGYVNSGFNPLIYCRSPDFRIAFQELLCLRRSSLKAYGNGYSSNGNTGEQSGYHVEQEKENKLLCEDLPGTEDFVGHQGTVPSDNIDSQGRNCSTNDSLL

For the compound `CCCCCN=C(N)N/N=C/c1c[nH]c2ccc(OC)cc12`, the Potency is 6.68 µM (active) in assay [1], 0.0326 µM (active) in assay [10], 0.0107 µM (active) in assay [11] and 26.6 µM (active) in [14]. In addition, the Potency entry in assay [2], in assay [3], in [6], in assay [7], in assay [8] and in [9] was “inactive” each time. For the same compound, the Potency entry in assay [12] and in assay [13] was “inactive” each time. For the same compound, the outcome in [4] and in assay [5] was inactive.
Take `CCCCCN(CCCCC)C(=O)C(CCC(=O)O)NC(=O)c1ccc(Cl)c(Cl)c1` (stereo not given): the Potency entry in assay [1], in [2], in assay [3], in assay [6], in assay [7] and in [8] was “inactive” in each case. The Potency result in assay [9], in assay [10], in [11], in [12], in assay [13] and in assay [15] was “inactive” each time. Further, the Potency result in assay [14] and in assay [16] was “inactive” each time. Further, the outcome in [4] and in assay [5] was inactive.
In the case of `FC(F)(F)C(F)(F)C(F)(F)C(F)(F)CCI`, the Potency result in assay [1], in [2], in assay [3], in assay [6], in assay [7] and in assay [8] was “inactive” in each case. Besides, the Potency result in [9], in [10], in assay [11], in assay [12], in [13] and in assay [15] was “inactive” in each case. Further, the Potency entry in assay [14], in assay [16] and in [17] was “inactive” throughout. Also, the result in assay [4] and in assay [5] was inactive.
Turning to `O=S(=O)(O)c1ccc(N=Nc2c(O)ccc3ccccc23)cc1`, the Potency in assay [1] was 61.1 µM (active). For the same compound, the Potency entry in assay [2], in assay [3], in assay [6], in assay [7], in [8] and in assay [9] was “inactive” each time. In addition, the Potency result in [10], in [11], in assay [12], in assay [13], in assay [14] and in [16] was “inactive” each time. The result in assay [4] and in [5] was inactive.
On to `C=C(C)CCCC`, for which the Potency result in assay [1], in assay [2], in assay [3], in [6], in [7] and in assay [8] was “inactive” throughout. For the same compound, the Potency result in assay [18], in [19], in [10], in assay [11], in assay [12] and in assay [13] was “inactive” each time. Moreover, the Potency result in assay [20], in [15], in [14], in [16] and in assay [17] was “inactive” throughout. In addition, the outcome in assay [4] and in assay [5] was inactive.
`N#Cc1cc2ccccc2c2ccccc12`: the Potency result in [1], in [2], in assay [3], in assay [6], in [7] and in assay [8] was “inactive” in each case. Further, the Potency result in [9], in [10], in [11], in [13], in assay [20] and in assay [15] was “inactive” throughout. Moreover, the Potency result in assay [14], in assay [16] and in assay [17] was “inactive” each time. Moreover, the result in [4] and in assay [5] was inactive.
As to `CCN1CCCC1CNC(=O)c1cc(S(N)(=O)=O)ccc1OC` (stereo not given), the Potency entry in assay [1], in assay [2], in assay [3], in assay [6], in [7] and in assay [8] was “inactive” in each case. Besides, the Potency result in assay [9], in assay [14] and in assay [16] was “inactive” in each case. The result in assay [4] and in [5] was inactive.
For `NC(=O)c1ccccc1[N+](=O)[O-]`, the Potency result in assay [1], in assay [2], in [3], in assay [6], in [7] and in [8] was “inactive” each time. Moreover, the Potency result in assay [9], in assay [10], in [11], in [12], in [13] and in assay [20] was “inactive” each time. Besides, the Potency result in assay [14] and in [17] was “inactive” each time. Besides, the result in [4] and in assay [5] was inactive.
